# Structures can show the parent of a compound that is named as a salt.
# Test system: HEPG2
# Assay: Euclidean distance of Cell Painting phenotypic profile (signed KS, 77 features) to DMSO centroid (dimensionless distance); 5 or 10 uM (library dependent); higher = stronger phenotypic change vs DMSO (phenoactivity)
# Conditions: 48 h
# In short: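 Stained cells were imaged confocally at 20X with 9 fields per well, after 48 h of exposure to library compounds at 10 or 5 uM (set by library; 0.1% DMSO final). The cells were five cancer lines and a healthy fibroblast line. From the images, Harmony extracted 77 features, each expressed as a signed Kolmogorov-Smirnov statistic relative to same-plate vehicle wells. Phenoactivity is measured as Euclidean distance to the median vehicle profile, using plate-position-corrected, correlation-weighted profiles averaged across replicates at the top dose.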
row,SMILES,Euclidean distance
1,CN(C)CCOc1ccc(/C(=C(/CCCl)c2ccccc2)c2ccccc2)cc1 [Toremifene Citrate],2.79
2,CS(=O)(=O)CCC#N [Dapansutrile (OLT1177)],0.92
3,Nc1ccn([C@@H]2O[C@H](CO)[C@@H](O)C2(F)F)c(=O)n1 [Gemcitabine],2.74
4,CCN1CCN(Cc2ccc(-c3cc4c(N[C@H](C)c5ccccc5)ncnc4[nH]3)cc2)CC1,1.73
5,Cc1ccc(C(=O)Nc2ccc(CN3CCN(C)CC3)c(C(F)(F)F)c2)cc1C#Cc1cnc2cccnn12,4.93
6,Cc1cc(CC(C)CC(C)(C)C)n(O)c(=O)c1 (stereo not given) [Piroctone Olamine],3.88
7,CNC(=O)c1cc(Oc2ccc3nc(N[C@@H]4CCCC[C@H]4O)sc3c2)ccn1,0.898
8,COc1ccccc1S(=O)(=O)Nc1ccc2c(c1)CN(C)C(=O)N2,2.74
9,O=c1[nH]c(=O)n([C@H]2C[C@H](O)[C@@H](CO)O2)cc1I [Idoxuridine],1.5
10,C[C@]12CCC(=O)C=C1CC[C@@H]1[C@@H]2[C@@H](O)C[C@@]2(C)[C@H]1CC[C@]2(O)C(=O)CO [Hydrocortisone],0.62
11,CCOC(=O)[C@H](CCc1ccccc1)N[C@@H](C)C(=O)N1CCC[C@H]1C(=O)O [Enalapril Maleate],0.78
12,O=S1(=O)CCN(CN2CCS(=O)(=O)NC2)CN1 [Taurolidine],0.654
13,CC(=O)O[C@H]1Cc2ccccc2N(C(N)=O)c2ccccc21 [Eslicarbazepine Acetate],1.17
14,C[C@]12CC[C@@H]3c4ccc(OC(=O)c5ccccc5)cc4CC[C@H]3[C@@H]1CC[C@@H]2O [Estradiol Benzoate],0.557
15,Nc1nc(N)c(N=O)c(OCC2CCCCC2)n1,0.792
16,CN1CCN(c2ccc3nc(-c4c(N)c5c(F)cccc5[nH]c4=O)[nH]c3c2)CC1 [Dovitinib (TKI-258) Dilactic Acid],0.932
17,Cc1cccc(Oc2cnc(=O)[nH]c2)c1,0.543
18,CC(C)(C)CC(C)(C)c1ccc(OCCOCC[N+](C)(C)Cc2ccccc2)cc1 [Benzethonium Chloride],2.43
19,O=C(NC1CCNCC1)c1n[nH]cc1NC(=O)c1c(Cl)cccc1Cl,2.47
20,CCCNCC(O)COc1ccccc1C(=O)CCc1ccccc1 (stereo not given) [Propafenone HCl],0.85

row,SMILES,Euclidean distance
1,CCCC(=O)Nc1ccc(OCC(O)CNC(C)C)c(C(C)=O)c1 (stereo not given) [Acebutolol HCl],0.817
2,COC(=O)C1=CO[C@@H](O[C@@H]2O[C@H](CO)[C@@H](O)[C@H](O)[C@H]2O)[C@@H]2[C@@H](C)[C@@H](O)C[C@H]12 [Loganin],0.691
3,NCCS [Cysteamine HCl],0.897
4,Cc1nc(Nc2ncc(C(=O)Nc3c(C)cccc3Cl)s2)cc(N2CCN(CCO)CC2)n1 [Dasatinib Monohydrate],2.09
5,N[C@@H]1CCCCN(c2c(F)cc3c(=O)c(C(=O)O)cn(C4CC4)c3c2Cl)C1 [Besifloxacin HCl],0.864
6,N=C(N)NC(=O)c1nc(Cl)c(N)nc1N [Amiloride HCl dihydrate],0.663
7,C[C@@H](Oc1ccc2[nH]nc(/C=C/c3cnn(CCO)c3)c2c1)c1c(Cl)cncc1Cl,3.02
8,Nc1ccc(S(=O)(=O)Nc2ccnn2-c2ccccc2)cc1 [Sulfaphenazole],0.469
9,CC(C)CC(=O)Nc1n[nH]c2c1CN(C(=O)C1CCN(C)CC1)C2(C)C,2.82
10,O=C1NC(=O)C(=Cc2ccc(-c3ccc(F)cc3)o2)S1 (stereo in doubt),0.808
11,Cn1c(=O)cc(N2CCC[C@@H](N)C2)n(Cc2cc(F)ccc2C#N)c1=O [Trelagliptin succinate],0.54
12,CC[C@H]1OC(=O)C[C@@H](O)[C@H](C)[C@@H](O[C@@H]2O[C@H](C)[C@@H](O[C@H]3C[C@@](C)(O)[C@@H](O)[C@H](C)O3)[C@H](N(C)C)[C@H]2O)[C@@H](CC=O)C[C@@H](C)C(=O)/C=C/C(C)=C/[C@@H]1CO[C@@H]1O[C@H](C)[C@@H](O)[C@@H](OC)[C@H]1OC [Tylosin],0.42
13,CN1C(N)=N[C@](C)(c2cc(NC(=O)c3ccc(F)cn3)ccc2F)CS1(=O)=O [Verubecestat (MK-8931)],0.509
14,CC(=O)OCC(=O)[C@@]1(O)CC[C@H]2[C@@H]3CCC4=CC(=O)CC[C@]4(C)[C@H]3[C@@H](O)C[C@@]21C [Hydrocortisone acetate],1.05
15,CC(C)(CO)[C@@H](O)C(=O)NCCC(=O)O [D-Pantothenic acid],0.485
16,CC(C)Cn1cnc2c(N)nc3ccccc3c21 [Imiquimod],0.448
17,CCOc1ccc2nc(S(N)(=O)=O)sc2c1 [Ethoxzolamide],1.09
18,CCOC(=O)Nc1cc(-c2ccc(C)c(NS(C)(=O)=O)c2)nn2c(C)nnc12 [Bromosporine],1.13
19,CCN1CCN(C(=O)N[C@@H](C(=O)N[C@@H]2C(=O)N3[C@@H]2SC(C)(C)[C@@H]3C(=O)O)c2ccccc2)C(=O)C1=O [Piperacillin Sodium],0.514
20,CCCCCCCCCCC[C@@H](C[C@@H]1OC(=O)[C@H]1CCCCCC)OC(=O)[C@H](CC(C)C)NC=O [Orlistat],1.12
